Source: PubChem BioAssay (National Center for Advancing Translational Sciences (NCATS))
PTAP TSG101 blk: blocks PTAP/TSG101 interaction to inhibit HIV-1 budding. Fluorescence polarization, FITC-PTAP peptide / Tsg101 binding. Potency, µM (series often up to 115 µM), inactives show at the highest dose activity change, negative = inhibition, usual class: inhibitors. 340,000 tested, under 10 active; active = well fitted inhibition curve with a large enough effect in the main read-out, with a control signal flat, not every such curve was filed as active; inconclusive = small, poorly fitted or top-dose-only effect, or effect the other way, or a change in a side signal; inactive = no such curve, though single readings can be large or run the other way; note: potency is the fitted concentration of half-maximal effect; % of control where 0% means no effect
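Compounds were pin-transferred onto Tsg101 binding domain (10 uM final) in HEPES pH 7.5 buffer, then FITC-PTAP peptide was added at 50 nM final. After 20 min at RT, polarization reported peptide displacement across a qHTS concentration series.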
DRD3 agonist: activates the human D3 dopamine receptor. D3R DiscoveRx beta-arrestin cells, luminescence, 90 min. max activation, %. 0.58% of 410,000 active; in the data active = max activation above about 30%; note: 0% is about no effect
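Agonist-mode cell screen: cells plated at 1500/well and incubated overnight at 37 °C, then exposed to library compounds for 90 min at 37 °C. Detection reagent was added for 30–60 min at room temperature, and luminescence was read.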
MmCpn inh: M. maripaludis TRiC chaperonin inhibition; AID 504842; purified Mm-Cpn ATPase, ADP Transcreener TR-FRET; 0.031% of 330,000 active; Potency, µM (top dose mostly 76.9 µM), without a hit: at the highest dose activity, negative = inhibition, hits mostly inhibitors; active = well fitted inhibition curve with a large enough effect; inconclusive = small, poorly fitted or top-dose-only effect; note: potency is the fitted concentration of half-maximal effect; % is set by controls: 0 for no effect and ±100 for the full control effect; nearly all actives have a fitted effect of over 80% in size
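Purified archaeal Mm-CPN (25nM final) preincubated 10 min at 37degC with compound, then 10uM ATP for 30 min at 37degC; ADP measured by HTRF Transcreener TR-FRET; buffer 30 mM TRIS pH 7.4, 100mM KCl, 5mM MgCl2, 1mM DTT.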
Rango-impB inh: Rango-importin beta binding inhibition; Potency, µM (titrated, usually from 92.2 µM), inactives show at the highest dose inhibition of complex formation; AID 540263; 0.031% of 340,000 active; Rango CFP/YFP FRET sensor + importin beta, 45 min; Q14974;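 note: potency is the fitted concentration of half-maximal effect; 0% = DMSO wells and 100% = buffer wells lacking importin beta; nearly all actives have a fitted effect of over 15% in size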
Target sequence (Q14974 whole entry, looked up): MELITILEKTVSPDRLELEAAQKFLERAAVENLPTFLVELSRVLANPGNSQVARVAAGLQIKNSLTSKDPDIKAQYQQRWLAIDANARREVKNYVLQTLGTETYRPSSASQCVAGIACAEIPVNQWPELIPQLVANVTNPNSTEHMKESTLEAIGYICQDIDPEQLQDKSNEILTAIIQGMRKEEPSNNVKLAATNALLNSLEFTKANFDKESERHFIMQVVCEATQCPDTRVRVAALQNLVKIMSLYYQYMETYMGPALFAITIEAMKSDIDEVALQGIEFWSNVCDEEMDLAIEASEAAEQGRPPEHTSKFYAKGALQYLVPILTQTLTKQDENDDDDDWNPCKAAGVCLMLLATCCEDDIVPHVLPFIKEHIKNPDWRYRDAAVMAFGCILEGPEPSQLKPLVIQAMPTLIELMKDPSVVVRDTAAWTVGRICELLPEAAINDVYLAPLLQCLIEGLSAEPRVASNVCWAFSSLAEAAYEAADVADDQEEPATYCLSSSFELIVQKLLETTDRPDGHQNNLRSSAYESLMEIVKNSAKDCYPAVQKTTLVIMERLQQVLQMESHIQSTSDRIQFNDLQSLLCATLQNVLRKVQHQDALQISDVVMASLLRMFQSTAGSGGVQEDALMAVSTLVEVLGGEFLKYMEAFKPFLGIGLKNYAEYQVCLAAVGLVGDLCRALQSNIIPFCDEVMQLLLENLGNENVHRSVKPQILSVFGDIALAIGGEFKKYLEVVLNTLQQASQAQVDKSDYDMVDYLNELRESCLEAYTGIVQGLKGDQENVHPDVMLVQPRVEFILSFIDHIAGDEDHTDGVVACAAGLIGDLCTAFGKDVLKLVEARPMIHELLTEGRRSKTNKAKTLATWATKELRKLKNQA
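FRET biosensor (snurportin 1 IBB flanked by EYFP and cerulean), 50 nM, with compound 5 min, then 0.125 microM importin beta in PBS, 1 mM DTT, 0.02% Tween-20, 0.1% BSA. CFP/YFP ratio read after 45 min at room temperature; pre-read flags interference.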
DRD3 antagonist: D3 dopamine receptor (human) antagonism; P35462; D3R cells, DiscoveRx beta-arrestin luminescence, antagonist mode; hits give low values; max response, negative = inhibition, %; 2.5% of 360,000 active; AID 652054; in the data active = max response below about -50%; inconclusive = no clear call, values can overlap the other calls; note: % is set by controls: 0 for no effect and ±100 for the full control effect
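Cells plated overnight at 1500 cells/well, then exposed to library compounds with dopamine controls for 90 minutes at 37 degrees C. DiscoveRx reagent added for 30–60 minutes at room temperature; luminescence read, quantitative HTS format.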
Rango dissoc inh: inhibitors of RanGTP-induced Rango-importin beta complex dissociation. Potency, µM (doses to about 46.1 µM), for the others: at the top dose activity change, negative = inhibition. 0.071% of 340,000 active. O95149+P62826. AID 540253. Biochemical FRET Rango-importin beta, RanGTP-induced dissociation; note: potency is the fitted concentration of half-maximal effect; % of control where 0% means no effect; nearly all actives have a fitted effect of over 45% in size
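Recombinant Rango FRET biosensor (EYFP–snurportin 1 IBB–cerulean CFP10) at 0.1 uM premixed with 0.25 uM importin beta in PBS, 1 mM DTT, 0.02% Tween-20, 0.1% BSA. Compound added 5 min; RanGTP-RCC1 (0.6 uM Ran, 2 mM GTP, 0.2 uM RCC1) then triggers release, read at 45 min.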
Numbers without * were called inactive; ? = inconclusive; · = not tested or not shown; ! = a repeat was not active; [ ] = dose if it differs, or a comment. In the library only some 2.9% were active in any assay of this set; here they are far more common. Unless noted, calls come from the whole dose curve.

SMILES	PTAP TSG101 blk	DRD3 agonist	MmCpn inh	Rango-impB inh	DRD3 antagonist	Rango dissoc inh
Cc1cc(C)nc(SCc2ccc(C(=O)N/N=C/c3ccncc3)cc2)n1	-1%	-20	1%	4%	-1	-6%
COc1ccc(NC(=O)N(C)C[C@H]2OCc3cnnn3CCCC(=O)N([C@H](C)CO)C[C@@H]2C)cc1	·	-7	·	·	3	·
COc1ccccc1CNCC(=O)Nc1cc(S(=O)(=O)N2CCOCC2)ccc1Cl	-2%	13	1%	-4%	-8	-4%
COc1ccc(-c2nc(SCC(=O)Nc3ccccc3)c(-c3ccc(F)cc3)[nH]2)cc1OC	·	-23	·	·	·	·
COc1ccc(CC2(CO)CCN(Cc3ccc(OC(F)(F)F)cc3)CC2)cc1	-2%	-19	-6%	-2%	-20	-7%
CCc1ccc(NC(=O)N(CCCN2CCOCC2)C(C)c2cc3cccc(OC)c3o2)cc1 (stereo unspecified)	-7%	-14	?	-1%	-53*	1%
Cc1ccc2c(c1)C(=C(C#N)C#N)C(=O)N2CCN1CCCCC1	-1%	-13	4%	?	-55*	-8%
Cn1c(CCN2CCN(c3ccccn3)CC2)nc2cc(NC(=O)COc3ccccc3)ccc21	1%	44*	-5%	0%	-13	-16%
COc1ccc(CCN2CC(C(=O)N(C)Cc3ccccn3)CCC2=O)cc1 (stereo unspecified)	·	3	·	·	18	·
CSc1ccccc1OC1CCN(Cc2ccccc2)CC1	0%	-33	1%	5%	-92*	1%
COc1ccc(N=C2C(=O)N3c4c(cccc42)C(C)=CC3(C)C)cc1	-8%	-28	3%	8%	-50*	4%
c1ccc(N2CCN(CC3CCCCC3)CC2)cc1	0%	8	1%	2%	-75*	12%
CCCCN1CC2([N+](=O)[O-])C=CC(=O)C([N+](=O)[O-])(C1)C2CC(=O)c1ccccc1 (stereo unspecified)	-1%	2	?	-1%	14	15%
Cc1ccc(C(=O)O)cc1N=Cc1cc(Br)cc(Br)c1O	-2%	-24	-2%	?	-120*	?
COc1cc(/C=C/C(=O)OCC(=O)NC(=O)NC(C)C)ccc1OCC#N	-1%	19	-3%	-1%	2	-13%
COc1ccc2c(-c3ccc(OCCN4CCCCC4)cc3)c(-c3ccccc3OC)sc2c1	0%	-60	-28%	2%	-23	-9%
Cc1ccc(Cl)cc1N(C)C(=O)c1cn(C2CCCCC2)c(=O)c2c1c1ccccc1n2C	·	0	·	·	·	·
Cc1cccc(C(=O)NCCN2CCCC2)c1	-3%	-6	1%	-6%	-66*	1%
O=C(NC1CCCN(C2Cc3ccccc3C2)C1)c1ccc(F)cc1Cl (stereo unspecified)	0%	-13	0%	-1%	-9	-5%
Cc1cccc(/C=N\Nc2cn[nH]c(=O)c2Cl)c1	·	-3	0%	0%	-82*	3%
CCOc1ccc(NC(=O)CNC(=O)c2nn(-c3ccc(OC)c(OC)c3)c(=O)c3ccccc23)cc1	-6%	37*	0%	0%	86	10%
NC(=O)c1cccn1Cc1ccccc1Cl	·	0	0%	-2%	-77*	1%
Cc1ccc(C(=O)Nc2cccc3cccnc23)cc1Cl	·	1	·	·	·	·
COCC(C)NC(=O)c1ccc(CN2CCc3ccccc3C2)cc1 (stereo unspecified)	-9%	-11	1%	5%	-68*	-21%
COC1=C(OC)C(=O)C(Sc2ccc3ccccc3c2)=CC1=O	-1%	-28	·	0%	-62*	-6%
SMILES	PTAP TSG101 blk	DRD3 agonist	MmCpn inh	Rango-impB inh	DRD3 antagonist	Rango dissoc inh
Cc1nc2ncnn2c(C)c1CCC(=O)NCCCN1CCN(c2cccc(Cl)c2)CC1	-4%	9	0%	-2%	-52*	0%
O=C1CCN(CCc2ccccc2)CCN1[C@H](CSc1ccc(Br)cc1)Cc1ccccc1	·	-52	1%	?	-57*	-11%
OCC1(CCOc2ccccc2)CCN(Cc2ccncc2)CC1	0%	-8	-3%	1%	1	?
Cn1c2ccccc2c(=O)c2ccc(-c3ccc4c(c3)OCO4)cc21	·	-21	-16%	?	26	?
CCc1ccc(C(=O)CSc2nc(-c3ccccc3)nc3c2CCCC3)cc1	·	-8	·	·	·	·
Cc1cccc(/C=N/NC(=O)c2cccc([N+](=O)[O-])c2)n1	-2%	-23	-2%	0%	-50*	19%
Cc1coc2cc3oc(=O)c(CCC(=O)NCCCN4CCOCC4)c(C)c3cc12	-2%	11	-1%	-1%	12	3%
Cc1ccc(-c2noc(CCC(=O)NCCN3CCc4ccccc4C3)n2)cc1	-8%	-15	-1%	-1%	-76*	0%
Cc1cc2nc(NC(=O)C3(C)CCN3C(=O)C(C)C)[nH]c2cc1C (stereo unspecified)	·	66*	·	·	-18	·
CC[C@H](C)[C@@H](CO)NC(=O)[C@H]1O[C@@H](n2ccc(=O)[nH]c2=O)[C@H](O)[C@@H]1O	·	-15	·	·	-105*	·
CC1CC(C)CN(S(=O)(=O)CC23CCC(CC2=O)C3(C)C)C1 (stereo unspecified)	-6%	-1	1%	0%	0	-2%
Brc1cccc(OCCCN2CCCCCC2)c1	0%	-17	0%	4%	-74*	20%
C=CCN1CCc2cc(O)c(O)cc2C(c2ccccc2)C1 (stereo unspecified)	-7%	139*	0%	1%	32	-12%
Cc1cccc(CC2C(=O)Nc3ccccc32)c1 (stereo unspecified)	·	0	·	·	·	·
Cc1cc(C)n2cc(CSc3nnc(SCc4cn5c(C)cc(C)nc5n4)s3)nc2n1	·	·	-2%	·	·	·
CCC(Oc1ccccc1)C(=O)N[C@@H]1C(=O)N2[C@@H]1SC(C)(C)[C@@H]2C(=O)O (stereo partly specified)	·	7	·	·	·	·
CCC(NC(C)C)C(O)c1ccc(O)c(O)c1 (stereo unspecified)	0%	34*!	1%[15.4 µM]	3%	30	-8%
